Test results reported in PubChem BioAssay (NCI).
Where “and” joins values, the source holds several entries; their conditions need not be identical. Identical values can stand only once. The panel holds about 79,000 compounds, 15% with a hit somewhere; the sample as a whole holds those more often. Cut-off read from the data, not from the text of the source: active = growth inhibition above about 70%; inactive = the rest.

Legend:
[1] = NCI Yeast Anticancer Drug Screen. Data for the rad50 strain (AID 155);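 note: 0% = growth of vehicle-only cultures of the same strain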; details: S. cerevisiae rad50 strain growth inhibition; at 50.0 µM; hits give high values
Method in brief: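 Relative growth inhibition (compound vs vehicle) was measured in yeast with a defined repair-gene alteration.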

[2] = NCI Yeast Anticancer Drug Screen. Data for the mec2-1 strain (AID 157); details: S. cerevisiae mec2-1 strain, at 50.0 µM, hits give high values
Method in brief: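 Using mec2-1 yeast: add compound, measure growth, express inhibition versus vehicle-treated cultures.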

[3] = NCI Yeast Anticancer Drug Screen. Data for the sgs1 mgt1 strain (AID 161);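 note: 0% = growth of cultures given vehicle only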; details: S. cerevisiae sgs1 mgt1 strain, at 50.0 µM, hits give high values
Method in brief: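 This yeast growth screen uses a strain with defined DNA-repair lesions; compound-treated growth is compared with vehicle-treated growth.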

[4] = NCI Yeast Anticancer Drug Screen. Data for the cln2 rad14 strain (AID 165);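 note: 0% = growth equal to vehicle treated cultures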; details: S. cerevisiae cln2 rad14 strain, at 50.0 µM, hits give high values
Method in brief: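 Yeast strain cln2 rad14, bearing defects in cell cycle control and DNA repair, serves as the test system; values reflect growth inhibition compared with vehicle.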

[5] = NCI Yeast Anticancer Drug Screen. Data for the bub3 strain (AID 167); details: S. cerevisiae bub3 mutant strain, at 50.0 µM, hits give high values
Method in brief: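 Screening used yeast with an engineered genetic alteration affecting cell cycle control. Compound-exposed cultures were compared with vehicle cultures, and reduced growth was taken as inhibition.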

[6] = NCI Yeast Anticancer Drug Screen. Data for the mlh1 rad18 strain (AID 175); details: S. cerevisiae mlh1 rad18 strain growth inhibition; at 50.0 µM; hits give high values
Method in brief: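 Steps: expose repair-defective yeast to compound; measure growth; express inhibition against vehicle-treated controls.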

Measured: growth inhibition

CC1(C)Cc2cccc(C=C(C#N)C#N)c2O1
inactive: [1] 6.9% | [2] 20.6% | [3] 3.25% | [4] -63.5% | [5] -6.85% | [6] -3.25%

CCCC1CC=CCC12C(=O)NC(=O)NC2=O (centres undefined)
inactive: [1] -4.7% | [2] 1.45% | [3] 12.7% | [4] -6.5% | [5] 0.5% | [6] 12.9%

N#CC1(c2ccccc2)CCCC1
inactive: [1] 5.7% | [2] 8.25% | [3] -4.7% | [4] 11.6% | [5] -4.05% | [6] 2.2%

CC(=O)OC1(C#N)CC2OC1C1NC21 (centres undefined)
inactive: [1] 5.7% | [2] -8.8% | [3] 18.4% | [4] 8.8% | [5] -14.7% | [6] -13%

COC1=N[C@]2(O)C[C@]3(C)[C@@H](O)CC[C@H]3[C@@H]3CCC4=CC(=O)CC[C@]4(C)[C@]32S1
inactive: [1] 7.4% | [2] 10.6% | [3] 2.3% | [4] -22.7% | [5] 33.8% | [6] 3.2%

Nc1nc(N)n2c(N)nnc2n1
inactive: [1] -3.4% | [2] -19.4% | [3] -0.25% | [4] 1.5% | [5] 4.65% | [6] 13.7%

CCC12C=CCN3CCC4(c5ccc(OC)cc5N(C)C4C(O)(C(=O)OC)C1OC(C)=O)C32 (centres undefined) (tested in a mixture with another compound)
inactive: [1] 5.3% and 8.35% | [2] 5.4% and 17.2% | [3] -5.85% and 11.3% | [4] -10.7% and 2.25% | [5] -3.15% and 0.7% | [6] 25.4% and 22.1%

O=P(OCCCCl)(OCCCCl)C(Cl)(Cl)Cl
inactive: [1] -0.45% | [2] -5.65% | [3] -5.2% | [4] 6.85% | [5] 13.7% | [6] 2.15%

Cc1cccc(C)c1[S][Pb][S]c1c(C)cccc1C
inactive: [1] -0.6% | [2] -3.75% | [3] -7.9% | [4] -0.75% | [5] -2.05% | [6] -17.4%

O=C(NC1CC1)c1c(O)[nH]c(=S)[nH]c1=O
inactive: [1] -3% | [2] -8.2% | [3] -12.8% | [4] 16.6% | [5] -6.15% | [6] -17.1%

CCCOCC(O)C[As](=O)(O)c1cccc(Cl)c1 (centres undefined)
inactive: [1] 2.35% | [2] 3.55% | [3] 0.3% | [4] -4.4% | [5] 10.2% | [6] -5.55%

CC1(C)OCC(C2NC2C2COC(C)(C)O2)O1 (centres undefined)
inactive: [1] -4.55% | [2] -6.85% | [3] -11.1% | [4] -40.4% | [5] -10.9% | [6] 6.5%

CCC(=O)c1ccc(C)cc1
inactive: [1] -11.5% | [2] 1.2% | [3] -10.4% | [4] -16.7% | [5] 4.2% | [6] -3.45%

CCCCCCCN1CCC(C(=O)CC)(c2cccc(O)c2)CC1
inactive: [1] 21.6% | [2] 21.4% | [3] 33.5% | [4] -2.75% | [5] 15.9% | [6] 30.6%

NC1=C(c2nc(-c3ccccc3)cs2)C(c2ccco2)c2c(c3ccccc3oc2=O)O1 (centres undefined)
inactive: [1] -4.7% | [2] 5.05% | [3] 23.8% | [4] 13.2% | [5] 6.35% | [6] 12.9%

O=S(=O)(Cl)OO/C=C\OOS(=O)(=O)Cl
inactive: [1] 18.2% | [2] 2.8% | [3] 12.7% | [4] -19.2% | [5] 11% | [6] -1.65%

CC(C)=CC1C(C(=O)OCc2ccc(Cl)c(Cl)c2)C1(C)C (centres undefined)
inactive: [1] 4.25% | [2] -2.5% | [3] 8.9% | [4] 16.9% | [5] 8.9% | [6] 5.25%

O=C1NC(=S)NC(=O)C1=Cc1ccc(-c2ccccc2)cc1
inactive: [1] 33.1% | [2] -12% | [3] 16.7% | [4] 15.6% | [5] 13.3% | [6] 15.3%

CC(C)c1ccc(-n2c(=S)[nH]c3ccccc3c2=O)cc1
inactive: [1] -16.3% | [2] -7% | [3] -13.8% | [4] -25% | [5] -5.7% | [6] 13.8%

CCC[N+](CCC)(CCC)CCC.N#CC(C#N)=C([SH2+])[SH2+].N#CC(C#N)=C([SH2+])[SH2+].N#CC(C#N)=C([SH2+])[SH2+].[Cr+3]
inactive: [1] -3.1% | [2] 10.2% | [3] 11.8% | [4] -35% | [5] 9.1% | [6] 7.5%

CCCC1(c2ccccc2)C(=O)NCNC1=O
inactive: [1] -21.8% | [2] -30.4% | [3] -24.3% | [4] -12.2% | [5] -25.4% | [6] -25.1%

Cc1ccc(O)c(Cl)c1
inactive: [1] -1% | [2] 5.4% | [3] -19.4% | [4] -11.7% | [5] 0.15% | [6] 38%

COc1cc[c]([Pb]([c]2ccc(Cl)cc2)([c]2ccc(Cl)cc2)[c]2ccc(OC)cc2)cc1
inactive: [1] -13.4% | [2] -8.95% | [3] -1.1% | [4] -25.7% | [5] -4.25% | [6] 16.2%

C1CN1[PH+](N1CC1)N1CC1.[C-]#[O+].[C-]#[O+].[C-]#[O+].[C-]#[O+].[C-]#[O+].[Cr]
inactive: [1] -5.55% | [2] -4.65% | [3] -0.75% | [4] -11.8% | [5] 2.4% | [6] -17.3%

Cc1nnc2cc3ccccc3cn12
inactive: [1] 21% | [2] 9.45% | [3] 26.4% | [4] 9.45% | [5] 21.9% | [6] 18.1%

[O-]c1n[n+](C2CCCCC2)no1
inactive: [1] -11.4% | [2] -7.6% | [3] -45.7% | [4] -31.1% | [5] 2.4% | [6] -13.4%

CCOP(=O)(OCC)Oc1cc(C)c(SC)c(C)c1
inactive: [1] -6.45% | [2] -24.4% | [3] -0.6% | [4] 9.25% | [5] 19% | [6] -16.8%

COc1cc2c3cc1Oc1c(OC)c(OC)cc4c1C(Cc1ccc(cc1)Oc1cc(ccc1O)CC3N(C)CC2)N(C)CC4 (centres undefined)
inactive: [1] -18.4% and 5.95% | [2] -30.8% and -27.1% | [3] -9.65% and -29.5% | [4] 12.7% and -14.9% | [5] -0.55% and -12.1% | [6] -10.6% and -41%

NC(Cc1cccc(F)c1)c1nn[nH]n1 (centres undefined)
inactive: [1] -7.6% | [2] 2.35% | [3] -0.1% | [4] -22.8% | [5] 1.65% | [6] -0.7%

CC(C)NCC(=O)c1ccc(O)c(O)c1
inactive: [1] 4.9% and -5.1% | [2] -19.3% and 4.45% | [3] -21.8% | [4] -7.25% | [5] -26.1% | [6] 7.7% and -10.9%

CC(Br)([N+](=O)[O-])[N+](=O)[O-]
inactive: [1] 14.6% | [2] 25.8% | [3] 13.9% | [4] 39.6% | [5] 5.4% | [6] 2.8%

CCCCCCNC(=O)C(C)Br (centres undefined)
inactive: [1] -7.35% | [2] 4.9% | [3] -0.55% | [4] -12.4% | [5] 9.95% | [6] 1.85%

CC(CC(C#N)(c1ccccc1)c1ccccc1)[N+]1(C)CCCCCCC1 (centres undefined)
inactive: [1] 11.9% | [2] 1.2% | [3] 2.85% | [4] 1.65% | [5] 1.35% | [6] 19%

CCOP(=O)(OCC)Oc1ccc([N+](=O)[O-])c(CC)c1
inactive: [1] -2.55% | [2] -3.55% | [3] -0.3% | [4] 3.5% | [5] 18.5% | [6] -8.25%

Cc1coc2c1CCC(C)C2 (centres undefined)
inactive: [1] -6.65% | [2] -24.8% | [3] -5.5% | [4] 1.55% | [5] 1.65% | [6] -5.9%

O=C1SCCC1CO (centres undefined)
inactive: [1] -8.65% | [2] 3.9% | [3] -6.8% | [4] -3.15% | [5] -2.3% | [6] -8.45%

COC(=O)C1C2CC3c4c(c5ccc(OC)cc5n4[N+](=O)[O-])CCN3CC2CC(OC(=O)c2cc(OC)c(OC)c(OC)c2)C1OC (centres undefined)
inactive: [1] -14% | [2] -50.5% | [3] -34.4% | [4] -17.9% | [5] -22.2% | [6] -3.9%

c1ccc2c(c1)CCNC2
inactive: [1] 21.8% | [2] 13.2% | [3] 19% | [4] 5.15% | [5] -0.55% | [6] 24.4%

O=C(CF)[O][Sb]([O]C(=O)CF)([c]1ccccc1)([c]1ccccc1)[c]1ccccc1
inactive: [1] 9.8% | [2] 19.9% | [3] 23.8% | [4] -18.6% | [5] 16.2% | [6] 33.8%
